PubChem BioAssay (EPA / NIEHS)
Values joined by “and” are separate entries in the source; they are usually repeats but may differ in a detail not shown here. Equal values may be shown once. Where a structure was tested more than once in an assay, its records may differ in their call. Active and inactive are the calls of the source. Rule for the calls: active = hit-call score of the fitted dose curve at least 0.9, where 1 is the maximum; inactive = score below 0.9.

Experiment: ATG_NRF2_ARE_CIS: Attagene CIS-FACTORIAL HepG2 Assay for human Nuclear Factor Erythroid 2 Related Factor 2 (NFR2) response to Antioxidant Response Elements (ARE) (AID 2282992)
Details: HepG2 Attagene ARE/NRF2 reporter, transcription factor activity; actives raise or lower the signal
Protocol: ATG_CIS is a cell-based, multiplexed-readout assay that uses HepG2, a human liver cell line, with measurements taken at 24 hours after chemical dosing in a 24-well plate.ATG_NRF2_ARE_CIS is one of 52 assay component(s) measured or calculated from the ATG_CIS assay. It is designed to make measurements of mRNA induction, a form of inducible reporter, as detected with fluorescence intensity signals by Reverse transcription polymerase chain reaction (RT-PCR) and Capillary electrophoresis technology.Data from the assay component ATG_NRF2_ARE_CIS was analyzed into 1 assay endpoint. This assay endpoint, ATG_NRF2_ARE_CIS, was analyzed with bidirectional fitting relative to DMSO as the negative control and baseline of activity. Using a type of inducible reporter, measures of mRNA for gain or loss-of-signal activity can be used to understand the reporter gene at the transcription factor-level as they relate to the gene NFE2L2. Furthermore, this assay endpoint can be referred to as a primary readout, because this assay has produced multiple assay endpoints where this one serves a reporter gene function. To generalize the intended target to other relatable targets, this assay endpoint is annotated to the dna binding intended target family, where the subfamily is basic leucine zipper.
Human liver HepG2 cells are transiently transfected with multiple reporter transcription units (MRTUs) in 6-well plates using FuGene 6 reagent (Roche; 3 ml FuGene/1 mg DNA). The MRTU constructs are regulated by a cis-regulating element (promoter). […] A major difference between the CIS and TRANS system is that in CIS activities of endogenous TFs are measured, whereas the TRANS assay evaluates changes in activities of exogenous, chimeric NR-Gal4 proteins. […] At the end of 24 hour incubation, total RNA was isolated using TriZol reagent (Invitrogen). The isolated RNA is then reverse-transcribed using oligo(dT) primer and Mo-MLV reverse transcriptase (Invitrogen) with DNAse I (Ambion) treatment for 30 min. The one-tenth of the produced cDNA was amplified by PCR using Taq DNA polymerase (Invitrogen) and two reporter sequence-specific primers. The PCR products were fluorescently labeled by primer extension with 6-arboxyfluorescein (6-FAM) 5'-labeled reporter sequence-specific primer (2 min at 95 C, 20 s at 68 C and 10 min at 72 C) and these products were digested with 5U of HpaI (New England Biolabs) for 2h at 37 C. The fragments were purified using Qiaquick PCR columns (Qiagen), analyzed on an ABI 3130xL genetic analyzer (Applied Biosystems) with peak positions identified by using a set of X-rhodamine (ROX)-labeled MapMarker1000 molecular weight standards (BioVentures). The raw capillary electrophoresis data was processed using Attagraph software (Attagene).

Row | Compound | AC50 | outcome
1 | O=C(N[C@@H](c1ccccc1)[C@@H]1CCCCN1)c1cccc(C(F)(F)F)c1Cl | 9.19 µM (active) | –
2 | CCCC(=O)O | – | inactive
3 | O=C1OC(c2ccc(O)cc2)(c2ccc(O)cc2)c2ccccc21 | 177 µM (active) | –
4 | CO[C@@H]1COCC[C@@H]1N[C@@H]1CC[C@@](C(=O)N2CCc3ncc(C(F)(F)F)cc3C2)(C(C)C)C1 | – | inactive
5 | CC(=O)O[C@]1(C(C)=O)CC[C@H]2[C@@H]3C=C(Cl)C4=CC(=O)[C@@H]5C[C@@H]5[C@]4(C)[C@H]3CC[C@@]21C | 48.4 µM (active) [middle of 4 runs] | inactive
6 | Nc1nc(Cl)nc2c1ncn2[C@H]1C[C@H](O)[C@@H](CO)O1 | – | inactive
7 | CN(C)C(=O)NC1(c2ccccc2)CCN(CCC[C@]2(c3ccc(Cl)c(Cl)c3)CCCN(C(=O)c3ccccc3)C2)CC1 | 1.64 µM (active) | –
8 | O=C(O)c1cccnc1 | – | inactive
9 | CCOCCOCCO | – | inactive
10 | CC1(C)C(=O)NC(=O)N1CO | – | inactive
11 | Oc1ccc(O)cc1 | 16.6 µM (active) | –
12 | CCCCOC(=O)CCCCC(=O)OCCCC | – | inactive
13 | CCCCCCCCCC[N+](C)(C)[O-] | – | inactive
14 | c1ccc2occc2c1 | – | inactive
15 | CCCCC(CC)COP(=O)(OCC(CC)CCCC)OCC(CC)CCCC (stereo not given) | – | inactive
16 | CCCCCCCCCCCCCCOS(=O)(=O)O | – | inactive
17 | CCCCCCCCCCCCCCCCO | – | inactive
18 | S=c1[nH]c2ccccc2s1 | 54.9 µM (active) | –
19 | CCCCC(CC)COC(=O)CCCCCCCC(=O)OCC(CC)CCCC (stereo not given) | – | inactive

Row | Compound | AC50 | outcome
20 | CC1=C(C)S(=O)(=O)CCS1(=O)=O | 17.8 µM (active) | –
21 | CCCCCCC(C=O)=Cc1ccccc1 | 27.8 µM (active) and 41 µM (active) | –
22 | CSc1ccc(Oc2ccc(S(N)(=O)=O)cc2CN(C)C)cc1C | – | inactive
23 | CN(C)CCCN1c2ccccc2Sc2ccc(Cl)cc21 | 11.1 µM (active) | –
24 | OCC(CO)n1cnc(-c2ccc(F)cc2)c1-c1ccnc(Oc2ccccc2)n1 | 25.3 µM (active) | –
25 | CC(C)c1cccc(C(C)C)c1NC(=O)NS(=O)(=O)c1cc(C(C)(C)O)co1 | – | inactive
26 | O=C(O)c1[nH]n(-c2ccc(S(=O)(=O)O)cc2)c(=O)c1N=Nc1ccc(S(=O)(=O)O)cc1 | – | inactive
27 | CC(=O)CC(c1ccccc1)c1c(O)c2ccccc2oc1=O (stereo not given) | 27 µM (active) | inactive
28 | CC(C)NCC(O)c1ccc(O)c(O)c1 (stereo not given) | – | inactive
29 | COC(=O)CCCC(=O)OC | – | inactive
30 | O=C(Oc1ccccc1)c1cccc(C(=O)Oc2ccccc2)c1 | – | inactive
31 | CC(=O)OC1CC(C)OC(C)O1 (stereo not given) | 68.9 µM (active) | –
32 | NC(=Nc1ccccc1)Nc1ccccc1 | 5.38 µM (active) | –
33 | CCCCC(CC)CO (stereo not given) | – | inactive
34 | Cc1cc(Cc2ccc(N)c(C)c2)ccc1N | – | inactive
35 | Cc1cc(SC2=C(O)C[C@@](CCc3ccc(N)cc3)(C(C)C)OC2=O)c(C(C)(C)C)cc1CO | 4.49 µM (active) | –
36 | Oc1ccccc1O | 13.1 µM (active) | –
37 | O=Cc1ccccc1C=O | – | inactive
38 | CC(=O)O | – | inactive
